# Data from ChEMBL document CHEMBL1157539, “Thousands of chemical starting points for antimalarial lead identification” (Nature, 2010).
# How the values were obtained:
# Type in all cases: functional
# Plasmodium falciparum [1] = assay: GSK_TCMDC: Inhibition of Plasmodium falciparum 3D7 in whole red blood cells, using parasite LDH activity as an index of growth. Test compounds present at 2uM
# Plasmodium falciparum [2] = assay: GSK_TCMDC: Inhibition of Plasmodium falciparum Dd2 in whole red blood cells, using parasite LDH activity as an index of growth. Test compounds present at 2uM
# HepG2 = assay: GSK_TCMDC: Percent inhibition of human HepG2 cell line. Test compounds present at 10uM.
Structure (SMILES),Inhibition (Plasmodium falciparum [1]) [%],Inhibition (Plasmodium falciparum [2]) [%],Inhibition (HepG2) [%]
O=C(O)C(F)(F)F.S=C(Nc1cccc(Cl)c1)NC1CCN(c2ccnc3cc(Cl)ccc23)C1 (centres undefined),100,89,16
O=C(O)C(F)(F)F.c1cc(OCCN2CCCC2)ccc1CNC1CCN(CC2CCCCC2)CC1,100,54,15
OC1CCN(c2cc(-c3ccccn3)nc(-c3ccccn3)n2)CC1,83,97,43
CNc1ccc(CNCc2cccc(-c3ccc(-c4nc5cccc(C)c5[nH]4)cc3)c2)cc1.O=C(O)C(F)(F)F,100,83,26
O=C(NC1CCN(Cc2ccccc2)C1)c1ccc(Nc2ccc(Br)cc2)nc1.O=C(O)C(F)(F)F (centres undefined),94,21,19
Cl.O=C(Nc1ccc(Cl)cc1)Nc1cccc(-c2cc(CNCCc3ccccc3)oc2-c2ccncc2)c1,100,92,40
CCOC(=O)C1CCN(CCOc2cc(NC(=O)/C=C/c3ccccc3Cl)ccc2Br)CC1.O=C(O)C(=O)O,87,29,6
O=S(=O)(NC1=NCCC1)c1cccc(Nc2nc(C(F)(F)F)nc3ccccc23)c1,83,8,6
CC(C)C[C@@H](/C=N/N1CCOC1=O)NC(=O)[C@H](CC(C)C)NC(=O)c1ccc(F)cc1,85,72,1
N#Cc1cc([N+](=O)[O-])ccc1-n1nc(C(N)=O)n(Cc2cccc(F)c2)c1=S,100,100,6
CCOc1ccc(S(=O)(=O)N(C)c2ccc(OCC(=O)Nc3nccs3)cc2)cc1,95,4,8
CCN(CC)CCCCNc1cc(-c2[nH]c(C(C)(C)C)nc2-c2ccc3cc(OC)ccc3c2)ccn1.O=C(O)C(F)(F)F,85,76,23
CCc1ccc(NC(=O)C=NNC(=N)N)cc1.O=S(=O)(O)O,100,3,13
CN(C)CCCOc1ccc(CCNCc2cccc(Oc3ccc(Cl)cc3)c2)cc1.O=C(O)C(F)(F)F,94,26,57
COc1ccc2sc(CNCCCNc3cc(=O)c4ccccc4[nH]3)c(Cl)c2c1.Cl,85,42,1
O=C(Nc1cc(F)cc(F)c1)N[C@H]1CCN(CCCCCNC(=O)C2CC2c2ccc(Cl)c(Cl)c2)C1 (some centres undefined),88,0,24
OC(CNCc1ccccc1OCc1ccccc1)c1cccc(C(F)(F)F)c1 (centres undefined),99,99,12
COc1ccc(-c2nc(NC(=O)CSc3ccccc3)sc2C)cc1,94,31,6
CCN(CCCN1CCCCC1)c1cc(C)nc(Nc2ccc(C)cc2Br)n1.O=C(O)C(F)(F)F,95,27,49
O=C(Nc1ccc(-c2cccc(-c3nc4ccccc4[nH]3)c2)cc1)Nc1ccc2c(c1)OCO2,100,65,55
Cc1cc(NC(=O)Nc2ccc(Cl)cc2F)c2ccccc2n1,100,71,10
O=C(C1CCN(c2nnnn2-c2ccccc2)CC1)N1CCc2ccccc2C1,97,97,0
CC(C)C(NC(=O)c1c(F)cccc1F)C(=O)Nc1ccc(Cc2nc3ccccc3s2)cc1 (centres undefined),86,55,0
CCOc1ccccc1N1CCN(CCCNC(=O)/C(=C/C=C/c2cc3cc(Cl)c(Cl)cc3[nH]2)OC)CC1,98,93,45
CCOC(=O)c1cccc(NC(=O)Nc2cccc(-c3ncc(OCCCN)c4c3nc(-c3nonc3N)n4CC)c2)c1.O=C(O)C(F)(F)F,100,98,16
Cn1nc(-c2ccc(S(=O)(=O)N3CCC(CCN4CCC(c5c[nH]c6ccccc56)CC4)CC3)s2)cc1C(F)(F)F,94,22,40
CCCCSc1nc2c(c(=O)n1Cc1ccco1)C1(CCCCC1)Cc1ccccc1-2,96,78,13
CC(C)(C)Nc1cc(C(=O)N[C@@H](Cc2ccccc2)[C@H](O)CNC2CCOCC2)cc(N2CCCCS2(=O)=O)c1,99,98,0
